# Source: PubChem BioAssay
# IDH1 R132H inh = human IDH1 R132H inhibition; O75874; IDH1-R132H enzyme, NADPH consumption, diaphorase/resazurin fluorescence; Potency, µM (titrated, usually from 76.6 µM), inactives show at the highest dose activity change, negative = inhibition, most hits filed as inhibitors; 0.093% of 390,000 active; also: nearly all actives have a fitted effect of over 65% in size
#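 IDH1-R132H (0.5 ug/mL) preincubated 30 min with compound, then NADPH (0.016 mM) and alpha-KG (2 mM) added; 80 min at RT, pH 7.5. Remaining NADPH coupled via diaphorase/resazurin to fluorescence (540/590 nm); concentration-response curves normalized to no-enzyme control.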
# VDR inhibitor = inhibitors of human vitamin D receptor. VDR-SRC2-3 peptide fluorescence polarization, 2 h. Potency, µM, for inactives: max response, negative = inhibition, hits mostly inhibitors. 0.93% of 400,000 active
#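 Fluorescence polarization assay of small-molecule disruption of VDR binding to coregulator peptide SRC2-3. Compounds and controls pin-transferred, then read after 2 h incubation at ambient room temperature.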
# PLK1 PBD inh = PLK1 (human) polo-box domain binding inhibition; Potency, µM, without a hit: max response, negative = inhibition, hits mostly inhibitors; AID 720504; 2.8% of 360,000 active; Plk1 PBD binding of FITC phosphopeptide, fluorescence polarization; also: series mostly up to about 57 µM; nearly all actives have a fitted effect of over 65% in size
# TrxR1 substrate = rat thioredoxin reductase 1 substrate activity; purified TrxR1 substrate turnover, NADPH consumption readout; Potency, µM (series often up to 114 µM), inactives show top-dose activity change, negative = substrate turnover; 0.01% of 390,000 active; AID 588456; also: nearly all actives have a fitted effect of over 50% in size
#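 Rat TrxR1, dispensed at 90 nM, was prereduced with 400 uM NADPH (final) for 5 min at ~22 deg C, then incubated with compound 15 min before 400 uM selenite. A first-read NADPH fluorescence drop versus no-compound background flagged substrates.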
# rTrxR1 inhibitor = rat TrxR1 inhibition; O89049; recombinant rTrxR1, NADPH fluorescence consumption, selenite substrate; Potency, µM (top dose mostly 114 µM), for inactives: at the highest dose activity change, negative = inhibition, actives largely listed as inhibitors; 1% of 390,000 active; AID 588453; also: nearly all actives have a fitted effect of over 65% in size
#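 Rat TrxR1 (90 nM in the dispensed reagent) was pre-reduced with 400 uM NADPH for 5 min at room temperature, then incubated with compound for 15 min. After 400 uM selenite was added, NADPH fluorescence (Ex 340/Em 450 nm) was followed for 8 min.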
# Sfp PPTase inh = inhibitors of Bacillus subtilis Sfp phosphopantetheinyl transferase. Q9F4F7. Biochemical Sfp PPTase activity, qHTS. AID 1490. Potency, µM, for the others: largest response in the series, negative = inhibition, hits mostly inhibitors. 3.5% of 310,000 active;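 also: the enzyme is Sfp with the accession as filed and its product quenches rhodamine fluorescence; 0% = enzyme reaction without inhibitor and -100% = no enzyme wells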
#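 Compounds were incubated with enzyme (final 15 nM) for 15 min at room temperature before substrate addition started the reaction. Fluorescence at 525 nm excitation, 598 nm emission was recorded immediately and after 30 minutes.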
# The depositor's hits bear a star; ? = inconclusive; · = not tested or not shown; [ ] = another dose, or the depositor's remark. This is a sample that favours compounds with a hit; in the whole collection about 5.2% have one here. Calls follow the shape of the dose curve; as a rule, active = well fitted curve in the direction sought with a large enough effect; inconclusive = small, poorly fitted or top-dose-only effect, or another doubt; inactive = no such curve, though single readings can be large; an effect the other way counts as inactive or inconclusive. Unless noted, % is scaled to controls: 0 for no effect and ±100 for the full control effect; potency is read from the fitted curve at half-maximal effect.
SMILES,IDH1 R132H inh,VDR inhibitor,PLK1 PBD inh,TrxR1 substrate,rTrxR1 inhibitor,Sfp PPTase inh
O=C(O)Cn1c(=O)c2c3c(sc2n(Cc2ccccc2F)c1=O)CCCC3,2.8%,-14.8%,-7.3%,2.0%[57.1 µM],4.5%[57.1 µM],2.9%
Oc1[nH]c2ccccc2c1N=Nc1nc(Nc2ccccc2)nc(N2CCOCC2)n1,3.3%,0.6%,5.7%,12.0%,13.1%,15.8µM*
O=C(O)c1cccc(-c2ccc(/C=N/Nc3nn[nH]n3)o2)c1,-1.1%,0.6%,-17.9%,-7.0%[57.1 µM],-3.5%[57.1 µM],44.7µM*
CS(=O)(=O)c1ccc2nc(NC(=O)C3CC(=O)N(c4ccccc4)C3)sc2c1 (configuration not stated),0.9%,?,29.9µM*,5.0%[57.1 µM],2.1%[57.1 µM],-5.1%
Cc1ccc(S(=O)(=O)NCc2ccccn2)c(C)c1C,-7.6%,7.1%,4.1%,-0.9%,6.2%,1.6%
O=C(COc1cccc2ccccc12)Nc1cc(Cl)ccc1C(=O)O,17.5%,-30.0%,21.2µM*,8.5%[57.1 µM],14.3%[57.1 µM],27.1%
C=CCOc1c(Br)cc(/C=N/O)cc1OCC,3.4%,-16.8%,29.9µM*,-5.6%,2.2%,17.5%
O=C(O)/C=C/c1ccc(-c2cccc(C(F)(F)F)c2)o1,-12.8%,-15.3%,?,-11.8%,?,3.2%
O=C(CSc1nnc(-c2ccccc2)c2ccccc12)NCC1CCCO1 (configuration not stated),·,·,·,·,·,-29.0%
O=C(NCc1ccco1)C(c1ccccc1)N(C(=O)Cc1cccs1)c1ccccc1 (configuration not stated),-16.0%,-2.3%,1.3%,-1.0%,-2.2%[57.1 µM],18.5%
CC(Sc1n[nH]c(=O)[nH]c1=O)C(=O)OCc1ccccc1 (configuration not stated),1.7%,2.0%,?,-9.7%,-2.7%,79.4µM*
S=c1[nH]nc(-c2ccc(Cl)cc2Cl)n1Cc1ccccc1,-9.4%,28.2µM*,3.77µM*,5.7%,0.4%,?
CCN1CCN(C(=O)c2cc(COc3ccc(C(C)=O)cc3OC)on2)CC1,-0.4%,15.7%,-12.8%,2.4%,4.0%,24.4%
O=C(O)c1cccc(N2C(=O)c3cccc4c(Cl)ccc(c34)C2=O)c1,0.9%,-4.9%,-9.0%,16.2%[57.1 µM],-7.0%[57.1 µM],?
CCCCCC(=O)Cc1cc(O)cc2c1C(=O)Oc1cc(O)c(C(=O)O)c(CCCCC)c1O2,-9.8%,?,23.8µM*,-4.7%,-6.1%,8.7%
O=C(NC1CCCCC1)C(c1ccncc1)N(C(=O)Cc1cccs1)c1ccccc1 (configuration not stated),-14.2%,-3.7%,-7.6%,-8.0%,17.7%[57.1 µM],26.3%
CC(/C=C/c1ccco1)=N/NC(=O)CNc1ccccc1C,-2.9%,?,-17.8%,0.0%[57.1 µM],-7.1%[57.1 µM],50.1µM*
O=C(NCC(F)(F)F)c1[nH]c(C(F)(F)F)nc1-c1ccccc1,·,·,0.9%,·,·,·
